Vaccinia mCherry – qHTS for Stage-Specific Inhibitors of Vaccinia Orthopoxvirus: mCherry Reporter Primary qHTS; Vaccinia virus mCherry reporter infection, fluorescence; hit rate 0.63% among 310,000; Potency, µM (highest dose often 36.5 µM), usual class: inhibitors; AID 720579, 2013; calls by dose curve; tested in A549 cells; note: nearly all actives have a fitted effect of over 35% in size
Tb PYK inh – qHTS of Trypanosoma Brucei Inhibitors | pyruvate kinase (Trypanosoma brucei), Q57TT1 | TbPYK enzyme, Kinase-Glo Plus ATP luminescence, 45 min | Potency, µM (titrated, usually from 76.8 µM), most hits filed as inhibitors | hit rate 0.12% among 410,000 | AID 624173, 2012; note: nearly all actives have a fitted effect of over 50% in size
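TbPYK + substrate in 50 mM TEA pH 7.2, 100 mM KCl, 10 mM MgCl2, 0.05% BSA, 0.01% Tween-20; cpd pinned; ADP 130 uM final; 45 min RT; Kinase-Glo Plus 10 min; luminescence endpoint.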
Vaccinia Venus – qHTS for Stage-Specific Inhibitors of Vaccinia Orthopoxvirus: Venus Reporter Primary qHTS | Vaccinia virus Venus reporter expression, fluorescence | Potency, µM (doses to about 36.5 µM), most hits filed as inhibitors | hit rate 0.46% among 330,000 | AID 720580, 2013; calls by dose curve; tested in A549 cells; note: nearly all actives have a fitted effect of over 30% in size
HCMV antiviral – qHTS Assay for inhibitors of the human cytomegalovirus (HCMV); AID 1259415, 2018; activity change, negative = inhibition, % at 57.5 µM; HFF cells, HCMV-luciferase reporter, 72 h; active compounds read low; hit rate 4.5% among 410,000; in the data active = activity change below about -60%; inconclusive = no clear call, values can overlap the other calls; inactive = above about -39%
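Cell-based, HFFs, 1000 cells/well, 16 h 37C; cpds in DMSO + HCMV-luc, MOI 1 PFU/cell; 72 h 37C; OneGlo luminescence after 5 min RT; norm. to buffer vs Salinomycin 10uM.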
LmPK inh – qHTS Assay for Inhibitors of Leishmania Mexicana Pyruvate Kinase (LmPK). Potency, µM (top dose mostly 57.5 µM), actives largely listed as inhibitors. AID 1721, 2009. hit rate 0.37% among 290,000. Q27686. purified LmPK, Kinase-Glo ATP luminescence, 1 h
Target sequence (Q27686 whole entry, looked up): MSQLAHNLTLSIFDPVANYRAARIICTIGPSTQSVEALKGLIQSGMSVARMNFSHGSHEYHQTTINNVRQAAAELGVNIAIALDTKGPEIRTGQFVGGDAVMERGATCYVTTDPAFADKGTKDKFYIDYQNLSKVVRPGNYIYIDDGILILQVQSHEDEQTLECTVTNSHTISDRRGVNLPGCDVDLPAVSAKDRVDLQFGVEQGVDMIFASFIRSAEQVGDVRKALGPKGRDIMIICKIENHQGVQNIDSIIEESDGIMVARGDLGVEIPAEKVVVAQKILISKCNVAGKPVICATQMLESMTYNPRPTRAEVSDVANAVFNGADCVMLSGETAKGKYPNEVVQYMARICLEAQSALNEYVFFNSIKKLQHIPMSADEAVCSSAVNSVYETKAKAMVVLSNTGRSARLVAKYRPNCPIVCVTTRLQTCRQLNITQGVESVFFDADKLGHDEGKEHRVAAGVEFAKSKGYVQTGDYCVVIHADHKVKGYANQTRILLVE
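Kinase-Glo luminescence read after 1 h RT reaction of 0.1 nM LmPK with 0.5 mM PEP and 0.1 mM ADP. Activity scaled between uninhibited and enzyme-free controls.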
A number is an active result; i = inactive; ? = inconclusive; nt = no result given; [ ] = another dose, or the depositor's remark. Only some compounds are listed: those with a hit (about 5% of all), similar ones and a draw of the others. Unless noted, calls come from the whole dose curve; as a rule, active = well fitted curve in the direction sought with a large enough effect; inconclusive = small, poorly fitted or top-dose-only effect, or another doubt; inactive = no such curve, though single readings can be large; an effect the other way counts as inactive or inconclusive.

SMILES	Vaccinia mCherry	Tb PYK inh	Vaccinia Venus	HCMV antiviral	LmPK inh
COc1ccc(C(=O)N2CCN(Cc3ccc4c(c3)OCO4)CC2)cc1[N+](=O)[O-]	i	i	i	-83	i
COc1cc(C(=O)Oc2c(Sc3ccccc3)c(C)nn2-c2ccccc2)cc(OC)c1OC	?	i	i	i	nt
COc1ccc(CCN2CC(C(=O)N(C)CC(=O)Nc3cccc(F)c3)CC2=O)cc1OC (stereo unspecified)	i	i	i	i	i
Cc1ccnc(NC(=O)CCCc2c[nH]c3ccccc23)c1	?	i	?	-101	i
CC(=NNC(=O)c1ccncc1)c1ccc2ccccc2c1O	?	i	i	-77	nt
Cc1oc(-c2cccc(Cl)c2)nc1CN1CCC(C(=O)N2CCN(c3ccccc3F)CC2)CC1	?	i	15.8µM	i	i
Cc1c(C(=O)NCc2ccc3c(c2)OCO3)sc(=O)n1Cc1ccc(S(=O)(=O)N(C)C)cc1	i	i	i	i	nt
O=C(CCn1c(=O)[nH]c2ccsc2c1=O)N1CCN(Cc2ccc3c(c2)OCO3)CC1	i	i	i	i	i
C#CC[N+]1(CC#Cc2cccc(C)c2)CCCCC1	i	i	i	?	i
Cc1ccc(C(=O)CC2(O)C(=O)N(Cc3ccccc3)c3ccc(Br)cc32)cc1 (stereo unspecified)	i[7.34 µM]	i	i[7.34 µM]	i	nt
Cc1ccc(NC(=O)C2CCN(c3ncccn3)CC2)cc1F	i	i	i	i	nt
CC[n+]1c(C)cc2c(sc3ccccc32)c1C	nt	i	nt	-101	i
CCN(CC(=O)Nc1ccc(NC(C)=O)cc1)C(=O)c1ccc(S(=O)(=O)N2CCCC2)cc1	i	i	i	i	nt
O=C(CN1CCOCC1)Nc1ncc(Cc2ccccc2Cl)s1	i	i	i	i	i
CCN(C(=O)CN1CC=C(c2ccccc2)CC1)c1c(N)n(Cc2ccccc2)c(=O)[nH]c1=O	i	i	i	-62	i
Cc1cc(CN2CCN(c3cccc(C)c3C)CC2)cs1	i	i	i	-69	nt
O=C(Nc1ccc(F)c(Cl)c1)N1CCC2(CC1)Oc1ccccc1C(=O)N2Cc1ccccc1F	i	i	i	i	nt
CCC(=O)Nc1cccc(C(=O)/C=C/c2ccc(F)cc2)c1	nt	i	nt	-99	i
O=C(c1cccs1)N1N=C(c2ccccc2)CC1c1ccccc1O (stereo unspecified)	i	i	?	-60	i
C=CCn1c(SCc2ccc(C#N)cc2)nnc1-c1ccccc1	nt	i	nt	i	i
CC(=O)N1CCN2C(=O)C1CCCC(=O)c1cc(C(C)C)ccc12 (stereo unspecified)	nt	i	i	-67.4	i
CCOC(=O)C(/C=N/c1cc(C)nn1-c1ccccc1)=C(\C)O	nt	i	nt	i	i
O=S(=O)(NCC1CCCO1)c1ccc(Cl)c2ccccc12 (stereo unspecified)	i	i	i	-84	nt
N#Cc1c(NC(=O)CSc2ncn[nH]2)sc2c1CCCCC2	?	i	?	-64	i
CCC1=C(CC2NCCc3ccccc32)CC2c3cc(OC)c(OC)cc3CCN2C1 (stereo unspecified)	3.5µM	i	3.5µM	-100	nt
SMILES	Vaccinia mCherry	Tb PYK inh	Vaccinia Venus	HCMV antiviral	LmPK inh
O=C(c1cnccn1)N1CCc2ccccc2C1	i	i	i	-100.3	i
CCN1C/C(=C/c2cccc([N+](=O)[O-])c2)C(=O)/C(=C/c2cccc([N+](=O)[O-])c2)C1	i	i	i	-103	i
COc1cc(OC)cc(C(=O)NNC(=O)c2ccccn2)c1	?	i	?	-97.8	i
Cc1cc(C)nc(N/N=C/c2c[nH]c3ccccc23)n1	i	i	i	i	i
O=C(C[N+]1(CC#Cc2ccccc2)CCCCC1)c1ccc(Cl)cc1	10µM	i	?	i	i
Cn1nc(C(=O)N2CCOCC2)c([N+](=O)[O-])c1C(=O)N1CCOCC1	i	i	i	i	i
Cc1ccc(C(=O)Nc2ccncc2)cc1S(=O)(=O)N1CCCCC1	?	i	?	?	nt
CCC(=O)N1CCN(c2cc(N3CCCC3)c(F)cc2[N+](=O)[O-])CC1	nt	i	nt	?	nt
COc1cc(-c2ccc(Nc3ccccc3C(=O)O)c(OC)c2)ccc1Nc1ccccc1C(=O)O	i	i	i	-68	i
Clc1ccc(SCc2cc(N3CCOCC3)nc(-c3ccccn3)n2)cc1	7.9µM	i	?	-92	i
O=C1CSc2ccc(S(=O)(=O)NCc3ccc(Cl)cc3)cc2N1	nt	i	nt	i	i
COc1ccc(-c2c(C#Cc3ccsc3)c3cc(-c4ccc(OC)c(F)c4)ccc3n2C)cc1	i	i	i	i	nt
COc1ccc(C(=O)C[n+]2ccc3c(c2)nc(-c2ccc(OC)cc2OC)n3C)cc1	i	i	i	-99	i
FC(F)(F)c1ccc(CN2C[C@@H]3C(c4ccc(Cl)nc4)C4(c5cccnc5)CC3(C4)[C@H]2c2ccccc2)cc1 (stereo partly specified)	?	i	?	-67	i
CC1(C(=O)Nc2cnc3ccccc3c2)CCN1Cc1ccccc1Cl (stereo unspecified)	i	i	i	-76.5	nt
Cc1nc2nc(-c3cccs3)cn2nc1C	nt	i	nt	i	28µM
CCCC[C@H](O)c1ccccc1	nt	i	nt	nt	nt
Cc1cccc2cc(CN(Cc3ccco3)C(=O)c3cccs3)c(=O)[nH]c12	nt	i	i	-99	i
COc1ccc(OC)c(S(=O)(=O)Nc2cc3c(cc2C)n(C)c(=O)c(=O)n3C)c1	i[7.34 µM]	i	i[7.34 µM]	i	nt
Cc1ccnc(NC(=O)c2cccc(OC(F)F)c2)n1	i	i	i	i	i
COc1cccc(C(=O)N2c3ccc(C)cc3C(C)(c3ccccc3)CC2(C)C)c1 (stereo unspecified)	i	i	i	i	nt
COc1ccc(C(=O)/C(=C\c2sccc2C)c2nc3ccccc3o2)cc1	nt	nt	nt	nt	i
O=C(CCC1CCCC1)Nc1nnc(-c2ccc3c(c2)OCO3)s1	i	i	i	i	i
CCCCOc1ccc(S(=O)(=O)Nc2cccnc2)cc1	i	i	i	-76	i
O=C(Nc1ccc(F)c(Cl)c1)c1ccc2c(=O)n3c(nc2c1)CCCCC3	nt	i	nt	-90.5	i
SMILES	Vaccinia mCherry	Tb PYK inh	Vaccinia Venus	HCMV antiviral	LmPK inh
O=C(N/N=C/c1c[nH]c2ccccc12)c1cc(-c2ccc(-c3ccccc3)cc2)n[nH]1	nt	i	nt	-74	i
Cc1cccc(Nc2ccc(NCc3ccccc3)nn2)c1	nt	i	nt	i	i
CC1=C(C(=O)Nc2cccnc2)C(c2ccc(Cl)cc2)n2nc(-c3ccccc3)nc2N1 (stereo unspecified)	i	i	i	i	nt
CCOC(=O)C1=C(CC)Nc2ccccc2N=C1NC(=O)Nc1ccc(Cl)c(Cl)c1	?	i	?	-98	i
CCOc1ccc(/C=C/C(O)=C2/C(=O)NC3(C)CC2c2ccccc2O3)cc1OC (stereo unspecified)	?	i	?	?	i
COc1ccc(CCNC(=O)C2(c3ccccc3)CC2)cc1	i	i	i	nt	i
COc1ccc(-c2c[n+](CC(=O)c3ccccc3)c3n2CCCCC3)cc1	nt	i	nt	?	i
N/C(=N/OC(=O)c1ccccc1F)c1nonc1N	i	?	i	i	14µM
COc1ccc(-c2c[n+]3c4n2CCCCC4=C(c2ccccc2)C3)cc1	nt	i	nt	-101.6	i

High-throughput results (PubChem)
